In PubChem BioAssay (NCATS):
Values joined by “and” are separate entries in the source; they are usually repeats but may differ in a detail not shown here. Identical values can stand only once. Results filed as inconclusive are left out. A call without a number means that no potency is given here. A number with no mark means an inactive call. Active and inactive are the calls of the source. Unless noted, calls follow the shape of the dose curve; as a rule, active = well fitted curve in the direction sought with a large enough effect; inconclusive = small, poorly fitted or top-dose-only effect, or another doubt; inactive = no such curve, though single readings can be large; an effect the other way counts as inactive or inconclusive.

Assays:
[1] = biological target: Calcium and integrin-binding protein 1 (Homo sapiens) (UniProt Q99828); test: Primary qHTS for Identification of Calcium Integrin Binding Protein 1 (CIB1) Competitor (AID 1508620);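 also: GST tagged CIB1 binding a fluorescein labelled alphaIIb integrin peptide tracer; top concentration of the series differs between compounds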
Sequence of Calcium and integrin-binding protein 1 (Homo sapiens) (Q99828 whole entry, looked up): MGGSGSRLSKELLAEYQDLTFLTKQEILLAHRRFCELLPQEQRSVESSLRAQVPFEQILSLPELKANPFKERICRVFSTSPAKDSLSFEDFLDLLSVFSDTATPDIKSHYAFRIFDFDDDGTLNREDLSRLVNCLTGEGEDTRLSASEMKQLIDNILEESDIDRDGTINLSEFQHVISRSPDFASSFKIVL
Method in brief: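 CIB1-GST (1 uM final) and compound incubated 15 min at room temperature before adding FITC-alphaIIb peptide tracer (100 nM final). Competition for binding read by fluorescence polarization (ex 480, em 540) after another 15 min at room temperature.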

[2] = Primary qHTS for inhibitors of nuclear receptor binding SET domain protein 2 (NSD2) in an isogenic RCH-ACV NSD2 p.E1099K mutant (9B) (AID 1645876); also: nearly all actives have a fitted effect of over 70% in size; also: potency is read from the fitted curve at half-maximal effect
[3] = biological target: Cytochrome P450 2C9 (Homo sapiens) (UniProt P11712); test: Cytochrome P450 family 2 subfamily C member 9 (CYP2C9) small molecule antagonists: luciferase biochemical (cell-free) qHTS assay (AID 1645842; active = well fitted curve in the direction sought with a large enough effect in the repeat runs; an effect the other way counts as inactive or inconclusive; also: nearly all actives have a fitted effect of over 55% in size; also: potency is read from the fitted curve at half-maximal effect; as to activity change, negative = inhibition: series mostly up to about 57 µM)
Sequence of Cytochrome P450 2C9 (Homo sapiens) (P11712 whole entry, looked up): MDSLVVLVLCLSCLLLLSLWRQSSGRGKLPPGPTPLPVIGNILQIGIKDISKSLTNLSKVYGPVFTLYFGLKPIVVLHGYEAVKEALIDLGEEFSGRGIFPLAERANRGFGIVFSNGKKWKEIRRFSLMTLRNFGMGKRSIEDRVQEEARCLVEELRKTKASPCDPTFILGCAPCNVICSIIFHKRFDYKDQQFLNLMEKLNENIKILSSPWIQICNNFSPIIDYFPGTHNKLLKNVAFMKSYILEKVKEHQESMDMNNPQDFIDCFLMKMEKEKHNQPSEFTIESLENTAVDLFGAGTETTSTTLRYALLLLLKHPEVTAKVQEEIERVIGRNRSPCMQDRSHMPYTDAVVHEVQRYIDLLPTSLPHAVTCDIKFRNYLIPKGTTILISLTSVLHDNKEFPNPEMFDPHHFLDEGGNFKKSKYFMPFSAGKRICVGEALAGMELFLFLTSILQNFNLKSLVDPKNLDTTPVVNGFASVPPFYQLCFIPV
Method in brief: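 Luminescence, after 20 min with luciferin detection reagent, reflected CYP2C9 turnover during a 1 h NADPH-driven reaction at 37C. Enzyme-substrate mix contained 0.4% bovine serum albumin and was preincubated with compound 10 min at room temperature.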

[4] = Primary qHTS for inhibitors of nuclear receptor binding SET domain protein 2 (NSD2) in an RCH-ACV wild type WT cells (2C) (AID 1645877); also: nearly all actives have a fitted effect of over 70% in size; also: potency is read from the fitted curve at half-maximal effect
[5] = biological target: N-terminal Xaa-Pro-Lys N-methyltransferase 1 (Homo sapiens) (UniProt Q9BV86); test: Confirmatory qHTS for Inhibitors of N-terminal methyltransferase 1 (NTMT1): MTaseGlo Assay (AID 1645874); also: nearly all actives have a fitted effect of over 65% in size; also: potency is read from the fitted curve at half-maximal effect;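 as to activity change, negative = inhibition: luminescence from SAH made as NTMT1 methylates SPKRIA peptide using SAM; series mostly up to about 100 µM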
Sequence of N-terminal Xaa-Pro-Lys N-methyltransferase 1 (Homo sapiens) (Q9BV86 whole entry, looked up): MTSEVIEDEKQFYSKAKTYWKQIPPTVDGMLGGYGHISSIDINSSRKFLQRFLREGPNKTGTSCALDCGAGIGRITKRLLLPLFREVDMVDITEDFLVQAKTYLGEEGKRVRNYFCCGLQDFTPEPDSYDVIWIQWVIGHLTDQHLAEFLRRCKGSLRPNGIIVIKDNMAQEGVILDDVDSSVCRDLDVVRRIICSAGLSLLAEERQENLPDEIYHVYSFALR
Method in brief: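 NTMT1 (125 nM) preincubated 15 min with compound and 100 uM SAM, then 1 uM SPKRIA peptide added for 30 min at room temperature. SAH detected by MTase-Glo luminescence; normalized to no-enzyme and DMSO controls, fitted to 4-parameter Hill.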

SMILES: C=C(C)C1=C[C@@]2(C)C(=CC1=O)CC[C@@H](O)[C@@H]2C
- Potency [1]: inactive
- Potency [2]: inactive

SMILES: C/C=C(/C)C(=O)O[C@@H]1C[C@@H](OC(=O)CC(C)C)C2(C)C3C(=O)C=C(C)C2C3C1(C)C (stereo partly drawn)
- Potency [1]: inactive
- Potency [2]: inactive

SMILES: C=CC(=O)Nc1ccc2ncnc(Nc3cccc(Br)c3)c2c1
- Potency [1]: inactive
- Potency [3]: 3.38 µM (active)
- Potency [2]: 4.68 µM (active)
- Potency [4]: 4.17 µM (active)

SMILES: NC(=O)c1cccc2[nH]c(-c3ccc(C4CCCN4)cc3F)nc12 (stereo not drawn)
- Potency [1]: inactive
- Potency [3]: 10.7 µM (active)
- Potency [4]: 18.3 µM (active)

SMILES: CC(C)(C)c1ccc(C(=O)Nc2cc(Cl)c(Br)cc2C(=O)O)cc1
- Potency [1]: inactive
- Potency [3]: 16.9 µM (active)
- Potency [4]: 11.5 µM (active)

SMILES: CN1CC2CN(c3ccc4oc5ccccc5c(=O)c4c3)CC2C1 (stereo not drawn)
- Potency [1]: inactive
- Potency [3]: inactive
- Potency [4]: 12.6 µM (active)

SMILES: COc1cc(N2CCC(O)CC2)ccc1Nc1nc(Nc2ccccc2S(=O)(=O)C(C)C)c2[nH]cnc2n1
- Potency [1]: inactive
- Potency [3]: 15.1 µM (active)
- Potency [2]: 5.78 µM (active)
- Potency [4]: 4.09 µM (active)

SMILES: CC1(C=O)CCCC2(C)C1CCC13CC(CO)C(CCC12)C3 (stereo not drawn)
- Potency [1]: inactive
- Potency [2]: inactive

SMILES: CCOc1ccc(-n2c([C@@H](C)N(Cc3cccnc3)C(=O)Cc3ccc(OC(F)(F)F)cc3)nc3ncccc3c2=O)cc1
- Potency [1]: inactive
- Potency [3]: 0.952 µM (active)
- Potency [4]: 18.3 µM (active)

SMILES: C=C(C)[C@@H]1CC[C@]2(C(=O)O)CC[C@]3(C(=O)O)[C@H](CCC4[C@@]5(C)CCC(=O)C(C)(C)C5CC[C@]43C)C12 (stereo partly drawn)
- Potency [1]: inactive
- Potency [2]: 11.2 µM (active)

SMILES: CCC(C(C)O)n1ncn(-c2ccc(N3CCN(c4ccc(OCC5COC(Cn6cncn6)(c6ccc(F)cc6F)C5)cc4)CC3)cc2)c1=O (stereo not drawn)
- Potency [1]: inactive
- Potency [2]: 2.05 µM (active)

SMILES: CCCCNc1ncc(-c2ccc(CN3CCOCC3)cn2)c(NC2CCC(O)CC2)n1 (stereo not drawn)
- Potency [1]: inactive
- Potency [3]: inactive
- Potency [4]: 632 nM (active) and 1.15 µM (active)

SMILES: CC1(C)CCCC2(C)C1C(=O)C=C(C(=O)O)C2(O)C(=O)O (stereo not drawn)
- Potency [1]: inactive
- Potency [2]: 25.8 µM (active)

SMILES: CCN(Cc1ccccc1)C(=O)Cn1c(=O)n(C)c2cnc(-c3ccccc3)nc21
- Potency [1]: inactive
- Potency [3]: 19 µM (active)
- Potency [2]: inactive
- Potency [4]: inactive

SMILES: CC[C@@H](C)Nc1cc(C(=O)NC2CC3CC[C@@H](C2)N3c2ccc(C(=O)C3CC3)cn2)c(C)cc1C(N)=O (stereo partly drawn)
- Potency [1]: inactive
- Potency [5]: inactive
- Potency [2]: 0.0742 µM (active)
- Potency [4]: 0.105 µM (active)

SMILES: Cc1ccccc1C(C(=O)NC1CCCCC1)N(C(=O)Cn1cnc2ccccc21)c1cccc(F)c1 (stereo not drawn)
- Potency [1]: inactive
- Potency [3]: 16.9 µM (active)
- Potency [2]: 12.9 µM (active)
- Potency [4]: 23 µM (active)

SMILES: C/C=C(/C)C(=O)OC1CC(C)(C)CC2C3=CCC4C5(C)CCC(O[C@@H]6O[C@H](C(=O)O)[C@@H](O)[C@H](O)[C@H]6O[C@@H]6O[C@H](CO)[C@H](O)[C@H](O[C@@H]7OC[C@H](O)[C@H](O)[C@H]7O[C@@H]7O[C@H](CO)[C@@H](O)[C@H](O)[C@H]7O)[C@H]6O)C(C)(C)C5CCC4(C)C3(C)C(O)C(O)C12CO (stereo partly drawn)
- activity change, negative = inhibition [1]: -2.71% [at 12.4 µM]
- Potency [2]: 2.18 µM (active)

SMILES: CC(=O)O[C@@H]1C2=C(O)C(=O)[C@](C)(OC(C)=O)C(=O)C2=CO[C@@]12O[C@@H](C)CC[C@H]2OC(C)=O
- Potency [1]: inactive
- Potency [2]: inactive

SMILES: COc1cccc(-c2cn(-c3ccc(CCN4CCC(O)CC4)cc3)c3ncnc(N)c23)c1
- Potency [1]: inactive
- Potency [5]: 35.5 µM (active)
- Potency [2]: 1.63 µM (active)
- Potency [4]: 1.83 µM (active)

SMILES: COc1c(C(C)C)c(O)c(O)c2c1C(OC)[C@H]1OC(=O)[C@@]23CCCC(C)(C)[C@H]13 (stereo partly drawn)
- Potency [1]: inactive
- Potency [5]: inactive

SMILES: CC(=O)OC[C@]12[C@H](OC(C)=O)[C@H](OC(=O)c3ccccc3)[C@@H]3[C@@H](OC(C)=O)[C@]1(OC3(C)C)[C@H](C)C[C@H](OC(C)=O)[C@@H]2OC(=O)c1ccccc1
- Potency [1]: inactive
- Potency [2]: inactive

SMILES: C/C(=N\N=C(N)N)c1cc(NC(=O)CCCCCCCCC(=O)Nc2cc(/C(C)=N/N=C(N)N)cc(/C(C)=N/N=C(N)N)c2)cc(/C(C)=N/N=C(N)N)c1
- Potency [1]: inactive
- Potency [5]: 20 µM (active)
- Potency [2]: 11.5 µM (active)
- Potency [4]: 11.5 µM (active)

SMILES: C/C=C/C=C/C(=O)O[C@@H]1C=C2COC(=O)[C@]2(O)[C@@]2(C)CCCC(C)(C)[C@H]12
- Potency [1]: inactive
- Potency [2]: inactive

SMILES: CCCCCc1ccc(/C=C/C(=O)Nc2cc(Cl)ccc2C(=O)O)cc1
- Potency [1]: inactive
- Potency [2]: inactive
- Potency [4]: inactive

SMILES: COc1cc2c(cc1O)C1(Cc3ccc4c(c3C1O)OCO4)[N+](C)([O-])CC2 (stereo not drawn)
- Potency [1]: inactive
- Potency [2]: inactive

SMILES: C/C(=C/C=C\C=C\Cc1cnco1)[C@@H](O)C(C)(C)C(N)=O
- Potency [1]: inactive
- Potency [2]: inactive
- Potency [4]: inactive

SMILES: COc1ccc(CCc2nc3c(C)c(-c4c(C)noc4C)c(C)cc3n2CCN2CCOCC2)cc1
- Potency [1]: inactive
- Potency [2]: 18.3 µM (active)
- Potency [4]: 18.3 µM (active)

SMILES: CC(=O)N[C@H]1[C@H](O[C@H]2CC[C@@]3(C)C(CC[C@]4(C)C3CC=C3C5CC(C)(C)CC[C@]5(C(=O)O)C(O)C[C@]34C)C2(C)C)O[C@H](CO[C@@H]2O[C@H](C)[C@H](O)[C@H](O)[C@H]2O[C@@H]2OC[C@@H](O)[C@H](O)[C@H]2O)[C@@H](O)[C@@H]1O (stereo partly drawn)
- Potency [1]: inactive
- Potency [2]: 2.45 µM (active)
